Inconclusive results are not listed. Unmarked numbers belong to inactive results. The source made the active and inactive calls. Unless noted, calls come from the whole dose curve; as a rule, active = well fitted curve in the direction sought with a large enough effect in the repeat runs; inconclusive = weak or mixed curves; inactive = no such curve, though single readings can be large; an effect the other way counts as inactive or inconclusive.

Assay [1] can be described thus: qHTS assay to identify small molecule agonists of the vitamin D receptor (VDR) signaling pathway - cell viability counter screen (AID 743224). Note: nearly all actives have a fitted effect of over 50% in size. Note: potency is the fitted concentration of half-maximal effect. A digest of the protocol:
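Here cell health was gauged by luminescent ATP detection (CellTiter-Glo, 30 min RT) in VDR-bla cells that had been incubated with test compounds for 16 h at 37C and 5% CO2.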
In general terms: qHTS replaces the single test concentration by a dilution series.

Assay [2] is described as follows: qHTS assay to identify small molecule antagonists of the vitamin D receptor (VDR) signaling pathway - cell viability counter screen (AID 743225). Note: nearly all actives have a fitted effect of over 50% in size. Note: potency is the fitted concentration of half-maximal effect. The method in brief: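 Read-out: CellTiter-Glo luminescence measured 30 min after reagent addition at room temperature. Cells were VDR-bla HEK 293T exposed 16 h at 37C, 5% CO2, to compound with 3 nM final calcitriol agonist.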

Assay [3] is described as follows: qHTS assay to identify small molecule agonists of the NFkB signaling pathway (AID 1159509; active = well fitted curve in the direction sought with a large enough effect in the signal ratio in the repeat runs, not every such curve was filed as active; the % refers to the signal ratio). A digest of the protocol:
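NFkB-bla ME-180 cells with a beta-lactamase reporter under an NF-kB response element were plated overnight, treated with compounds in DMSO for 5 hr at 37 C, then loaded with FRET substrate for 1.5 hr at room temperature.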

The nature of assay [4]: qHTS assay to identify small molecule agonists of the NFkB signaling pathway - cell viability counter screen (AID 1159515; calls by dose curve; note: nearly all actives have a fitted effect of over 55% in size). A digest of the protocol: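 5 hr compound treatment of NFkB-bla ME-180 cells (2,000/well, seeded overnight beforehand), followed by reporter substrate for 1.5 hr. CellTiter-Glo added afterward; luminescence after 30 min RT.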
A short description of assay [5]: qHTS assay to identify small molecule agonists of the endoplasmic reticulum stress response signaling pathway - cell viability counter screen (AID 1159517; calls by dose curve;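 note: HeLa cells carrying an ER stress response element beta-lactamase reporter; nearly all actives have a fitted effect of over 50% in size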). The method in brief:
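Counter-screen wells were identical to the reporter wells. Cells were plated at 1,500 per well and dosed for 5 hr, then read for luminescence 30 min after CellTiter-Glo addition.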

Assay [6] is described as follows: qHTS assay to identify small molecule antagonists of the retinoid-related orphan receptor gamma (ROR-gamma) signaling pathway - cell viability counter screen (AID 1159520). Note: nearly all actives have a fitted effect of over 50% in size. Note: potency is the fitted concentration of half-maximal effect. A digest of the protocol:
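Tet-on ROR gamma CHO cells were given compounds for 2 hr, then doxycycline hyclate at 1 uM final, and incubated 16 hr at 37 C. Viability was measured as ATP content by CellTiter-Glo luminescence.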

Assay [7] has as its target Nuclear receptor ROR-gamma (Homo sapiens) (UniProt P51449). As to the kind of experiment: qHTS assay to identify small molecule antagonists of the retinoid-related orphan receptor gamma (ROR-gamma) signaling pathway (AID 1159521; note: nearly all actives have a fitted effect of over 50% in size; note: potency is the fitted concentration of half-maximal effect). The method in brief: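 CHO Tet-on RORγ, RORE-luc reporter. Cpd 2 h pre-incubation, then dox hyclate 1 uM final, 16 h, 37 C/5% CO2. ONE-Glo luminescence; decrease = antagonist.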

The target in assay [8] is Retinoic acid receptor RXR-alpha (Homo sapiens) (UniProt P19793). As to the kind of experiment: qHTS assay to identify small molecule agonists of the RXR signaling pathway (AID 1159527; calls by dose curve; note: nearly all actives have a fitted effect of over 35% in size; note: potency is the fitted concentration of half-maximal effect). A digest of the protocol: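 Read-out: beta-lactamase FRET ratio (405 nm excitation, 460 and 530 nm emission) after 2 hr substrate loading at room temperature. Cells were RXR-alpha-UAS-bla HEK 293T treated with compounds for 16 hr in 2% charcoal-stripped FBS medium.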
Chain of Retinoic acid receptor RXR-alpha (Homo sapiens) (P19793 whole entry, looked up): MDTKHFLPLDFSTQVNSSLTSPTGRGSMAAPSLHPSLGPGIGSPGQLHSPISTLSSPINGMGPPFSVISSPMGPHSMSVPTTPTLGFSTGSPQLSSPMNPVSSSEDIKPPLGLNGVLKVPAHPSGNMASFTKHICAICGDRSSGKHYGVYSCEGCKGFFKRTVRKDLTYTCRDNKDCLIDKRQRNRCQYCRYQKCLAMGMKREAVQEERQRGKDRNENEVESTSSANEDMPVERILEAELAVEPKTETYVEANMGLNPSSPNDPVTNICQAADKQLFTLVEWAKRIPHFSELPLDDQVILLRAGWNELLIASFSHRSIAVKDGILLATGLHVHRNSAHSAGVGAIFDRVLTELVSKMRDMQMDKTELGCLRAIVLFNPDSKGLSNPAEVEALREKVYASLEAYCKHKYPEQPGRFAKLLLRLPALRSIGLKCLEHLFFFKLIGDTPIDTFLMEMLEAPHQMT

Assay [9] can be described thus: qHTS assay to identify small molecule agonists of the RXR signaling pathway - cell viability counter screen (AID 1159529). Note: nearly all actives have a fitted effect of over 50% in size. Note: potency is the fitted concentration of half-maximal effect. A digest of the protocol: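 HEK 293T RXRa-bla cells, 2% CS-FBS; 5 h settle; cpd 16 h 37 C, 5% CO2; CellTiter-Glo 30 min RT, luminescence. Tetraoctyl ammonium bromide as positive control.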
The nature of assay [10]: qHTS assay to identify small molecule antagonists of the retinoid acid receptor (RAR) signaling pathway - cell viability counter screen (AID 1159551). Note: nearly all actives have a fitted effect of over 35% in size. Note: potency is the fitted concentration of half-maximal effect. The method in brief: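 Seed C3RL4 cells; next day add compound, then retinol to 1 uM final; incubate 6 h at 37 C; add CellTiter-Glo; read luminescence after 30 min at RT.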
Assay [11] can be described thus: qHTS assay to identify small molecule agonists of the AP-1 signaling pathway - cell viability counter screen (AID 1159525; calls by dose curve; note: nearly all actives have a fitted effect of over 55% in size; note: potency is the fitted concentration of half-maximal effect). A digest of the protocol: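 AP-1-bla ME-180 cells in Opti-MEM with 0.5% dialyzed FBS, compound exposure 5 h at 37 C in 15-point titration. Viability read in the same wells as ATP content by CellTiter-Glo luminescence, normalised to tetra-n-octylammonium bromide and DMSO controls.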

Assay [12] is described as follows: qHTS assay to identify small molecule antagonists of the retinoic acid receptor (RAR) signaling pathway (AID 1159552; note: nearly all actives have a fitted effect of over 50% in size; note: potency is the fitted concentration of half-maximal effect). A digest of the protocol: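 Cells of the C3RL4 line were seeded, incubated overnight, then dosed with compounds in DMSO followed immediately by retinol (1 uM final). Six hours later luciferase detection reagent went in; signal was measured after 30 min at RT.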

A short description of assay [13]: qHTS assay to identify small molecule agonists of the AP-1 signaling pathway (AID 1159526; calls by dose curve).
Assay [14] is described as follows: qHTS assay to identify small molecule agonists of the retinoic acid receptor (RAR) signaling pathway (AID 1159553). The note with it: C3RL4 RARE luciferase reporter, agonist, 6 h; activation: at 73.3 µM (top of the series). A digest of the protocol:
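Activation of retinol signaling was monitored via a RARE luciferase reporter in C3RL4 cells. After 6 hr compound treatment at 37 C, detection reagent was added for 30 min at room temperature before luminescence reading.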

Assay [15] in a line: qHTS assay to identify small molecule agonists of the estrogen related receptor (ERR) signaling pathway (AID 1224820). The method in brief: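 ERR reporter cells (NTP line) plated 2,000/well, incubated 6 h at 37 C/5% CO2, then pinned with compounds in DMSO and held 18 h at 37 C. One-Glo added; luminescence read after 30 min at room temperature.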
Assay [16] concerns estrogen-related receptor alpha (ERRalpha) with PGC-1alpha coactivator, human. As to the kind of experiment: qHTS assay to identify small molecule antagonists of the estrogen related receptor signaling pathway with the pleiotropic PPARgamma coactivator (PGC) (AID 1224821; calls by dose curve). A digest of the protocol:
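Cells engineered for PGC/ERR signalling (line from NTP) were plated 6 h at 37 C/5% CO2, then exposed to DMSO-dissolved compound for 18 h at 37 C. Luciferase activity was read by One-Glo luminescence after 30 min at room temperature.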

A short description of assay [17]: qHTS assay to identify small molecule agonists of the estrogen related receptor signaling pathway with the pleiotropic PPARgamma coactivator (PGC) (AID 1224823). A digest of the protocol:
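PGC/ERR reporter cells were seeded, rested 6 h at 37 C/5% CO2, then exposed to compounds in DMSO by pin transfer for 18 h at 37 C. Luciferase activity was read as luminescence after One-Glo reagent and 30 min at room temperature.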

`O=[N+]([O-])c1ccc(Nc2ccc(Nc3ccccc3)c(S(=O)(=O)O)c2)c([N+](=O)[O-])c1`: the Potency result in assay [1], in assay [2], in [3], in assay [4], in assay [5] and in assay [6] was “inactive” throughout. In addition, the Potency entry in assay [7], in assay [8], in [9] and in assay [10] was “inactive” each time.

For the molecule `CCCCCCCCCCCCCCN(CCO)CCO`, the Potency in assay [1] is 24.5 µM (active); in assay [2] it was 43.6 µM (active); in assay [6], 61.1 µM (active); in assay [7], 30.6 µM (active); in [11] it was 54.9 µM (active); in assay [9], 21.9 µM (active). Moreover, the Potency is 61.1 µM (active) in assay [10] and 30.6 µM (active) in assay [12]. The Potency entry in [3], in assay [4] and in [5] was “inactive” throughout.

For the molecule `COc1cc(Nc2c(C#N)cnc3cc(OCCCN4CCN(C)CC4)c(OC)cc23)c(Cl)cc1Cl`, the Potency in assay [2] was 19 µM (active); in [9] it was 8.49 µM (active). In addition, the Potency entry in assay [3], in assay [4], in assay [5], in assay [7], in [11] and in assay [10] was “inactive” each time.

Consider `OC[C@H]1O[C@@H](n2cnc3c(=S)nc[nH]c32)[C@H](O)[C@@H]1O`, for which the values for the Potency in [1], in assay [2] and in [9] were 7.5 µM (active), 8.49 µM (active) and 2.13 µM (active), respectively. In addition, the Potency entry in assay [3], in assay [4], in [5], in assay [6], in assay [11] and in [13] was “inactive” throughout. Also, in assay [12], the Potency entry is “inactive”.

Consider `O=C(Nc1cccc2c(=O)cc(-c3nn[nH]n3)oc12)c1ccc(OCCCCc2ccccc2)cc1`, for which the Potency entry in assay [3], in assay [4], in assay [5], in [6], in [8] and in assay [9] was “inactive” throughout. For the same molecule, the Potency result in [10], in assay [12] and in [14] was “inactive” each time.

For the molecule `CC(CN(C)C)C(C)(O)Cc1ccc(Cl)cc1` (stereo not drawn), the Potency result in [1], in assay [2], in [3], in assay [4], in [5] and in [6] was “inactive” each time. The Potency entry in assay [11], in assay [13], in [8], in assay [9], in assay [10] and in [12] was “inactive” each time. Moreover, the Potency result in assay [14] was “inactive”.

As to `CC(=O)[C@H]1[C@H](C#N)C[C@H]2[C@@H]3CC=C4C[C@@H](O)CC[C@]4(C)[C@H]3CC[C@@]21C`, the Potency result in assay [1], in assay [2], in assay [3], in assay [4], in [5] and in assay [6] was “inactive” each time. The Potency result in assay [7], in assay [11], in assay [8], in assay [9], in assay [10] and in [12] was “inactive” throughout.

On to `O=C1CCCCCCCCCCOCCCCO1`, for which the Potency result in assay [2], in assay [3], in assay [4], in assay [5], in [6] and in assay [7] was “inactive” in each case. Further, the Potency entry in assay [11], in assay [8], in assay [10], in assay [12] and in assay [14] was “inactive” each time.

Take `CCOC(=O)C1=C(C)NC(C)=C(C(=O)OC)C1c1cccc(Cl)c1Cl` (stereo not drawn): the Potency entry in assay [3], in [4], in [5], in assay [7], in assay [11] and in assay [13] was “inactive” throughout. For the same molecule, the Potency result in assay [8], in assay [10] and in assay [14] was “inactive” throughout. In addition, the molecule was called inactive in assay [15], in assay [16] and in [17].

For the molecule `CCCCCCCCCCC(=O)O`, the Potency result in [1], in assay [3], in assay [4], in [5], in assay [6] and in [11] was “inactive” throughout. Further, the Potency entry in assay [13], in assay [9], in assay [10], in assay [12] and in [14] was “inactive” in each case. Besides, in assay [8], the Potency is 49.6 µM (active).

Values taken from PubChem BioAssay (Tox21).
